Results reported in PubChem BioAssay AID2069 (Sanford-Burnham Center for Chemical Genomics, 2009).
Out of some 1,200 compounds screened, about 210 (18%) were called active. The list is a sample of the results. Unmarked numbers belong to inactive results. No stated cut-off is given here; in the data, active means inhibition above about 30%; inactive means the rest.

Assay: fluorescence readout artefact check – biochemical, HTRF, uHTS, artefact control for SUMOylation inhibitor project, confirmation (AID 2069)
Details: HTRF interference counterscreen, at 35 µM, stronger effect = higher value

| Compound | inhibition |
| --- | --- |
| COC(=O)c1c(C)oc(C)c1S(=O)(=O)NC(C)(C)C | 3.5% |
| Cc1cc(Br)ccc1-n1[nH]c(C)c(C=Nc2cccc3nsnc23)c1=O | 14.9% |
| C[n+]1cccc2cccc([O-])c21 | 5.4% |
| O=C1C=C(NCc2ccccc2)c2ccccc2C1=O | -1.95% |
| N#Cc1c(-c2ccco2)cc(-c2cccnc2)nc1N | 25.1% |
| CCn1c2ccccc2c2c3ncc4cccn4c3ccc21 | 31.1% (active) |
| C=CCOc1c(Br)cc(/C=C2\SC(=Nc3ccccc3)NC2=O)cc1OC | 9.1% |
| CC(C)CC(=O)Nc1ccc2oc(-c3cccnc3)nc2c1 | 42.5% (active) |
| CC1=NN(c2ccccc2)C(=O)/C1=C\c1cn(CCC#N)nc1-c1ccc(Cl)cc1 | -15.8% |
| COc1ccc2c(c1)c(=O)oc1c(C)c(OCc3ccc(C(=O)O)cc3)ccc12 | 31.4% (active) |
| C=CCn1c(NC(=O)c2ccc(Br)o2)c(S(=O)(=O)c2ccccc2)c2nc3ccccc3nc21 | 8.1% |
| N=c1c2cn[nH]c2nc(SCC(=O)c2ccc(Br)cc2)n1-c1ccc(Br)cc1 | 0.5% |
| COc1ccc2[nH]c3c(=O)n(CCCC(=O)NC4CCC(C)CC4)c(=S)[nH]c3c2c1 (stereo unspecified) | 6.2% |
| CCOC(=O)C1=C(C)N=c2s/c(=C\c3ccc(OCC(=O)O)cc3)c(=O)n2C1c1ccc(OC(C)C)cc1 (stereo unspecified) | 12.8% |
| CC(=O)C1=C(O)C=C(c2ccco2)CC1c1ccco1 (stereo unspecified) | -2.85% |
| O=c1c(=Nc2ccccc2O)c(=O)c2ccccc12 | -6.7% |
| Cc1ccc(NC(=O)CN2C(=O)S/C(=C\c3ccc(-c4cccc(C(=O)O)c4C)o3)C2=O)cc1C | 26.3% |
| CC(=O)OCCNc1cc(SCc2ccco2)c2nonc2c1[N+](=O)[O-] | -1.55% |
| COCCN(CCOC)S(=O)(=O)c1ccc(C(=O)Nc2nc3c(s2)CCc2ccccc2-3)cc1 | 36.7% (active) |
| COc1ccc(OC)c(-n2c(-c3cc(-c4ccco4)[nH]n3)n[nH]c2=S)c1 | 7.95% |
| Brc1ccc(OCCN2CCOCC2)cc1 | -8.15% |
| COc1ccc2c(c1)-c1nc(/N=C/c3cccc(OC)c3O)sc1CC2 | 1.05% |
| CC(=O)c1ccc(NC(=S)Nc2cccc3ccccc23)cc1 | 14.1% |
| Cc1[nH][nH]c(=O)c1C(c1c(C)[nH][nH]c1=O)c1cn(Cc2cccc3ccccc23)c2ccccc12 | -32.7% |

| Compound | inhibition |
| --- | --- |
| Cc1ccc(-c2nc3cc(N)ccc3o2)cc1 | 55.7% (active) |
| CCCCCCCC(=O)Nc1ccc(C(=O)N/N=C/c2cccc([N+](=O)[O-])c2)cc1 | -8.25% |
| CCCCC[C@H](O)/C=C/[C@@H]1[C@@H](C/C=C\CCCC(=O)OC)[C@@H](O)C[C@H]1O | 23.6% |
| O=[N+]([O-])c1cc([N+](=O)[O-])c2nonc2c1Nc1ccc(O)cc1 | -10.7% |
| N#C/C(=C\c1ccc(-c2ccc([N+](=O)[O-])cc2)o1)C(=O)Nc1nc(-c2cccs2)cs1 | 0.8% |
| O=C(Nc1ccccc1)c1ccccc1CCc1ccccc1 | 2.45% |
| COc1ccc2nc(-c3ccco3)c(-c3ccco3)nc2c1 | 33.1% (active) |
| CCOc1cc(CNc2ccccc2SC)ccc1O | -6.3% |
| CCCN(C(=O)c1cc2c(s1)CCC2)c1c(N)n(Cc2ccccc2)c(=O)[nH]c1=O | -3.9% |
| Cc1ccccc1-c1nc2cc(N)ccc2o1 | 46.2% (active) |
| O=C(CNc1ccc2ccccc2c1)N/N=C/c1cc2ccccc2nc1Cl | 2.4% |
| O=C(O)CCCN1C(=O)/C(=C/c2cn(-c3ccccc3)nc2-c2cccs2)SC1=S | 4.55% |
| CCOc1cc2c(C#N)c(N3CCNCC3)nc(N)c2c(N)n1 | 47.2% (active) |
| COc1ccc(-c2cc(-c3ccccc3)n3ncnc3n2)cc1 | 53.7% (active) |
| Oc1ccc(/C=N/Nc2cc(N3CCCC3)nc(N3CCCC3)n2)cc1O | 42.8% (active) |
| CC(C)CC(=O)Nc1ccc(C(=O)Cn2nc(C(=O)O)c3ccccc3c2=O)cc1 | -7.35% |
| COc1cc(OC)c(/C=N/NC(=O)c2ccc(NC(C)=O)cc2)cc1Br | 23.1% |
| COc1cccc(NC(=S)Nc2cccc3ccccc23)c1 | 2.35% |
| COc1cc(NS(=O)(=O)c2ccc(NC(=S)NC(=O)/C=C/c3ccco3)cc2)ncn1 | 25.8% |
| CC(O)C(=O)N/N=C/c1cccc(Cl)c1Cl (stereo unspecified) | -5.5% |
| O=[N+]([O-])c1cc(C=Nc2cccc3c(O)cccc23)ccc1Cl | -17.1% |
| Cc1c(CC(=O)O)c(=O)oc2c(C)c(OCc3ccccc3Br)ccc12 | -1.95% |
| COc1ccc(/C=C/c2nnc(NC(=O)CSc3ccc(C)cc3)s2)cc1 | 9.65% |
| Cn1nccc1NC(=O)Nc1cccc(Cl)c1 | 42.6% (active) |

| Compound | inhibition |
| --- | --- |
| COc1ccccc1NC(=O)Cn1c(O)c(N=NC(=O)c2ccccc2O)c2ccccc21 | 2.2% |
| CCOc1ccc(C(Nc2cccnc2)c2cc(Cl)c3cccnc3c2O)cc1 (stereo unspecified) | 14.3% |
| COCCNC(=O)CCC1CCN(Cc2ccc(-c3ccccc3)cc2)CC1 | 65.5% (active) |
| Cc1ccc(C(=O)O)cc1-c1ccc(/C=C2\SC(=O)N(CC(=O)Nc3ccc4c(c3)OCO4)C2=O)o1 | 23.6% |
| NC(=O)CC(NC(=O)Cc1ccc(Br)cc1)c1ccc(N2CCC(Br)CC2)c([N+](=O)[O-])c1 (stereo unspecified) | 4.65% |
| CCCCCn1c(NC(=O)c2ccco2)c(S(=O)(=O)c2ccc(C)cc2)c2nc3ccccc3nc21 | 6.85% |
| O=C(O)COc1ccccc1C(Nc1cccnc1)c1cc(Cl)c2cccnc2c1O (stereo unspecified) | 30.4% (active) |
| O=c1cc(CSc2nnnn2-c2ccccc2)nc(Nc2ccc(F)cc2)[nH]1 | 3.3% |
| Cc1cccc(NC2=C(NCCO)C(=O)c3ccccc3C2=O)c1 | -25.1% |
| Cc1ccc(C(=O)NC(C)c2nc3ccccc3n2CC(=O)Nc2c(C)cc(C)cc2C)cc1 (stereo unspecified) | 25.5% |
| COC(=O)Cn1c2ccc(C)cc2c2nc(C)sc21 | 2.05% |
| O=S(=O)(c1ccc2nc(-c3ccco3)c(-c3ccco3)nc2c1)N1CCOCC1 | 30.4% (active) |
| COc1cc([N+](=O)[O-])cc(/C=N/NC(=O)CC#N)c1O | 21.6% |
| O=C(Cc1cc(=O)oc2cc(O)ccc12)NCC1CCC(C(=O)O)CC1 (stereo unspecified) | 44.1% (active) |
| COc1cc(/C=C2/C(=O)N(c3ccc([N+](=O)[O-])cc3)N=C2N2CCOCC2)ccc1O | -19.4% |
| O=c1nc(Nc2ccc(Br)cc2)sc2ccc([N+](=O)[O-])cc12 | -4% |
| O=C(NN1C(=O)CSC1=S)C(=O)NN1C(=O)CSC1=S | 32.4% (active) |
| Cc1ccc(C(=O)c2c3ccc(N)cc3nn2CCC(N)=O)cc1 | 14.2% |
| COC(=O)c1c(NC(=O)COC(=O)c2ccc(NC(=O)CC#N)cc2)sc2c1CCCCC2 | 4.25% |
| CC1=NN(c2ccc(F)cc2)C(=O)C1C(c1cccc(O)c1)c1c(C)[nH]n(-c2ccc(F)cc2)c1=O (stereo unspecified) | -9.8% |
| Cc1cc(/C=C2\SC(=S)NC2=O)c(C)[nH]1 | 3.5% |
| O=C(Nc1ccccc1O)c1cc(S(=O)(=O)N2CCOCC2)c(Cl)cc1Cl | 10.6% |
| Fc1ccc(-c2nc3cnccn3c2NC2CCCC2)cc1 | 57.9% (active) |
| COc1ccc(NC(=O)C(=O)N/N=C\c2ccc(CNC(=O)C(=O)Nc3ccc(C)c(C)c3)o2)c(OC)c1 | 15.9% |

| Compound | inhibition |
| --- | --- |
| N=C1S/C(=C\c2ccco2)C(=O)N1c1ccc2c(c1)OCO2 | 12.6% |
| O=[N+]([O-])c1ccc2nc(CCCc3nc4ccc([N+](=O)[O-])cc4[nH]3)[nH]c2c1 | 28.1% |
| CN(NC(=O)c1ccc(Cl)cc1)c1ncc(C(F)(F)F)cc1Cl | 4.95% |
| COCCn1c(-c2ccco2)nc2nc3ccccc3nc21 | 12.7% |
| CCc1ccccc1NC(=O)Nc1cccn(Cc2ccccc2F)c1=O | -9.65% |
| O=C(COc1ccc(Cl)cc1)Nc1nnc(-c2ccc3c(c2)CCCC3)o1 | -7.05% |
| CCOc1cc(/C=C2/C(=O)N(c3ccccc3)N=C2C)ccc1OC(=O)c1ccco1 | -12.2% |
| Cc1cccc2c(N=Nc3ccc(S(=O)(=O)Nc4cccc(Cl)c4)cc3[N+](=O)[O-])c(O)[nH]c12 | -2.75% |
| O=c1[nH]c(Nc2ccccc2)cc2ccccc12 | 41% (active) |
| O=C1c2nc3cc(-c4ccco4)[nH]n3c(=O)c2CN1C1CCCCC1 | 29.8% |
| CC1=NN(c2ccc(Cl)cc2)C(=O)C1C(c1cccc(O)c1)c1c(C)[nH]n(-c2ccc(Cl)cc2)c1=O (stereo unspecified) | -23.6% |
| O=C1C=C(N2CCOCC2)c2ccccc2C1=O | 51.9% (active) |
| COc1ccc(NCc2cc3ccccc3[nH]c2=O)cc1 | 11.8% |
| Cc1ccc(O)c(CNc2cccc3cccnc23)c1 | -18.2% |
| CCOc1ccc(N2CC(C(=O)NCc3ccc(F)cc3)CC2=O)cc1 (stereo unspecified) | 34.9% (active) |
| c1coc(-c2nnc(-c3ccco3)nn2)c1 | 7.95% |
| Fc1cccc(-n2c(-c3cccs3)nc3nc4ccccc4nc32)c1 | 30.1% (active) |
| O=C(NC1(O)C(=O)c2ccccc2C1=O)c1c(Cl)cccc1Cl | 50.4% (active) |
| COc1cccc(-c2nc(SCC(=O)Nc3nc(-c4ccccc4)c(C)s3)[nH]c(=O)c2C#N)c1 | -0.65% |
| COc1ccccc1NC(=O)Cn1nc(C)n2cccc2c1=O | -4.55% |
| COc1cc2c(-c3ccc(O)cc3)nc3c(c(C)nn3-c3ccccc3)c2cc1OC | 9.45% |
| Cc1ccc(-n2nc(C)c3c2OC(N)=C(C#N)C3c2ccc(C)o2)cc1 (stereo unspecified) | -11.4% |
| O=C(Cc1cc(=O)[nH][nH]1)N/N=C/c1cccc2ccccc12 | -6.95% |
| Cn1c(C(=O)N2COCC2(C)C)cc2c(=O)n3ccccc3nc21 | 55.8% (active) |
